Laboratory results reported in PMC11006913.

Legend:
Assay in all cases: PBM; 200 nM protein, PBS
Conditions in all cases: dsDNA, one strand shown
NKX3-2 [1] = biological target: NKX3-2 (Homo sapiens, UniProt P78367 192-278, P234S)
NKX3-2 [2] = biological target: NKX3-2 (Homo sapiens, UniProt P78367 192-278)
CRX = CRX (Homo sapiens, UniProt O43186 26-111, R41L)
ALX1 = ALX1 (Homo sapiens, UniProt Q15699 118-204)
HOXA4 = HOXA4 (Homo sapiens, UniProt Q00056 201-287, W262F)
ALX3 = ALX3 (Homo sapiens, UniProt O95076 139-225, N203S)
HOXA2 = HOXA2 (Homo sapiens, UniProt O43364 129-215)
NKX2-5 = NKX2-5 (Homo sapiens, UniProt P52952 125-210)
NKX2-5, sequence (P52952 125-210): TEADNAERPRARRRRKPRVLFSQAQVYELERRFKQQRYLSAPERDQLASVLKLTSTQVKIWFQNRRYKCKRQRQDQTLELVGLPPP

NKX3-2 (Homo sapiens, UniProt P78367 192-278), sequence (P78367 192-278): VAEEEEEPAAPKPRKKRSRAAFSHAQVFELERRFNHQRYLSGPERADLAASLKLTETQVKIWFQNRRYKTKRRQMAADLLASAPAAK
NKX3-2 (Homo sapiens, UniProt P78367 192-278, P234S), sequence (P78367 192-278 P234S): as the sequence (P78367 192-278) above, with P43S counted along it
HOXA2, sequence (O43364 129-215): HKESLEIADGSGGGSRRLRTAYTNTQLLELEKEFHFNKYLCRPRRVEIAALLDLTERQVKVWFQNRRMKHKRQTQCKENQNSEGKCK
CRX, sequence (O43186 26-111 R41L): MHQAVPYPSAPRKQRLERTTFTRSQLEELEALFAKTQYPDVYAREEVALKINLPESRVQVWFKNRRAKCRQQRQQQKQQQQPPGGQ
HOXA4, sequence (Q00056 201-287 W262F): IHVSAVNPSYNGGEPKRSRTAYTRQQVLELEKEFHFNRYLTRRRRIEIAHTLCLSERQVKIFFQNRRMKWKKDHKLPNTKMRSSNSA
ALX1, sequence (Q15699 118-204): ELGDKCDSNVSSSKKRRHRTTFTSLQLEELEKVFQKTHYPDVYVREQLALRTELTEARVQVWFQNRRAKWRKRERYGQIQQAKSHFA
ALX3, sequence (O95076 139-225 N203S): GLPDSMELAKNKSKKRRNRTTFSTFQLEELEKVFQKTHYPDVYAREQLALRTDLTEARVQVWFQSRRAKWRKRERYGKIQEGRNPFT

Sequence: AATGCGGT
- binding signal (NKX3-2 [1]): 10.7 upbm affinity estimate (log intensity, higher = more binding, comparable within an allelic series)
- binding signal (NKX3-2 [2]): 10.8 upbm affinity estimate (log intensity, higher = more binding, comparable within an allelic series)

Sequence: GAGAGTAC
- binding signal (NKX3-2 [1]): 12 upbm affinity estimate (log intensity, higher = more binding, comparable within an allelic series)
- binding signal (NKX3-2 [2]): 12.1 upbm affinity estimate (log intensity, higher = more binding, comparable within an allelic series)

Sequence: GGCCTCAC
- binding signal (NKX3-2 [1]): 10.5 upbm affinity estimate (log intensity, higher = more binding, comparable within an allelic series)
- binding signal (NKX3-2 [2]): 10.6 upbm affinity estimate (log intensity, higher = more binding, comparable within an allelic series)

Sequence: AGCTTAAG
- binding signal (CRX): 11.6 upbm affinity estimate (log intensity, higher = more binding, comparable within an allelic series)

Sequence: AGTATTAG
- binding signal (CRX): 10.8 upbm affinity estimate (log intensity, higher = more binding, comparable within an allelic series)

Sequence: GTCAACAA
- binding signal (ALX1): 7.43 upbm affinity estimate (log intensity, higher = more binding, comparable within an allelic series)

Sequence: CCATTAGA
- binding signal (HOXA4): 10.6 upbm affinity estimate (log intensity, higher = more binding, comparable within an allelic series)

Sequence: CTATATTA
- binding signal (ALX3): 8.73 upbm affinity estimate (log intensity, higher = more binding, comparable within an allelic series)

Sequence: AAATACCA
- binding signal (HOXA2): 9.01 upbm affinity estimate (log intensity, higher = more binding, comparable within an allelic series)

Sequence: GACACTAA
- binding signal (HOXA2): 9.38 upbm affinity estimate (log intensity, higher = more binding, comparable within an allelic series)

Sequence: AATTGACC
- binding signal (NKX2-5): 10.6 upbm affinity estimate (log intensity, higher = more binding, comparable within an allelic series)

Sequence: CCCTCAAA
- binding signal (NKX3-2 [2]): 11.6 upbm affinity estimate (log intensity, higher = more binding, comparable within an allelic series)

Sequence: GGAGAGTA
- binding signal (NKX3-2 [2]): 11.6 upbm affinity estimate (log intensity, higher = more binding, comparable within an allelic series)
